Results taken from PubChem BioAssay AID588689 (Southern Research Specialized Biocontainment Screening …, 2011).
About 1,000 (0.29%) of roughly 340,000 compounds were called active. No stated cut-off is given here; in the data, inconclusive means inhibition above about 29% without an active follow-up result; inactive means below that. These entries were drawn from the full list. Results with a measured potency or affinity are listed apart.

Biological target: Genome polyprotein (Dengue virus type 2 (strain 16681-PDK53)) (UniProt P29991)
Assay: Dengue-2 NS5 methyltransferase inhibitors, primary screen, biochemical, confirmation dose response (AID 588689)
Details: Dengue-2 NS5 methyltransferase capping enzyme assay, at 25 µM, stronger effect = higher value
[1] = measured here: pilot screen replicate inhibition

| Structure (SMILES) | inhibition | inhibition [1] [%] |
| --- | --- | --- |
| CCN(CC)C(=O)C1CCCN(C(=O)Nc2ccccc2)C1 (stereo not drawn) | -0.8% (inactive) |  |
| CN(/N=C/c1ccc2c(c1)OCO2)c1ccccc1 | -8.15% (inactive) |  |
| COc1cccc(-c2ncc3ccccc3c2COC(=O)c2cccs2)c1 | -7.94% (inactive) |  |
| O=C(c1ccco1)N1CCN(S(=O)(=O)c2cccc(C(F)(F)F)c2)CC1 | 0% (inactive) |  |
| O=C(NCCc1ccccc1)c1ccc2nccnc2c1 | 0% (inactive) |  |
| Cc1nc2ccc(C(=O)O)cc2nc1C | -2.96% (inactive) |  |
| O=C(c1ccc2nc(-c3ccco3)c(-c3ccco3)nc2c1)N1CCN(c2ccccc2)CC1 | 0% (inactive) |  |
| O=C(Nc1ccccc1)c1ccc2nc(-c3ccco3)c(-c3ccco3)nc2c1 | 44.6% (inactive) |  |
| O=C(c1ccccc1)c1ccc2nc(-c3ccco3)c(-c3ccco3)nc2c1 | 51.1% (inactive) |  |
| COc1ccc(-c2nc3ccc(C(=O)NCCCN4CCOCC4)cc3nc2-c2ccc(OC)cc2)cc1 | -9.54% (inactive) |  |
| CCc1nc2ccc(C(=O)NCc3ccco3)cc2nc1CC | -6.11% (inactive) |  |
| O=C(O)c1ccc2nc(-c3ccccc3)c(-c3ccccc3)nc2c1 | -2.57% (inactive) |  |
| Cc1ccc(NC2CCCN(C(=O)c3cn4cc(Cl)ccc4n3)C2)cc1C (stereo not drawn) | 3.88% (inactive) |  |
| COc1ccccc1N1CCN(CC(=O)Nc2ccc(CN3CCCCC3)cc2)CC1 | -7.05% (inactive) |  |
| CC1=C(C#N)C(c2ccc(O)cc2)C2=C(CCCC2=O)N1 (stereo not drawn) | 0% (inactive) |  |
| COc1ccc2cc(C3(C)NC(=O)N(CC(=O)NCCC4=CCCCC4)C3=O)ccc2c1 (stereo not drawn) | -6.89% (inactive) | -2.13 |
| Cc1cc(C)cc(NC(=S)NC2CC3CCCC(C2)N3C2CC2)c1 (stereo not drawn) | -10.8% (inactive) |  |
| Cc1cc(C(F)(F)F)nn1CC(=O)N1CCOCC1 | -2.05% (inactive) |  |
| CCN1C(=O)C(=O)N(CC(=O)Nc2cccc(C(F)(F)F)c2)C1=O | 6.2% (inactive) |  |
| O=C(CN1C(=O)CNC1=O)Nc1cccc(C(F)(F)F)c1 | -1.61% (inactive) |  |
| O=C(CN1C(=O)/C(=C2\SC(=S)N(C3CCS(=O)(=O)C3)C2=O)c2ccccc21)Nc1ccccc1 (stereo not drawn) | -1.82% (inactive) |  |
| COc1ccc(NC(=O)CN2C(=O)/C(=C3\SC(=S)N(CCC(=O)O)C3=O)c3ccccc32)cc1 | 2.68% (inactive) |  |
| Cc1cccc(NC(=O)CN2C(=O)/C(=C3\SC(=S)N(CC4CCCO4)C3=O)c3ccccc32)c1 (stereo not drawn) | -5.35% (inactive) |  |

| Structure (SMILES) | inhibition | inhibition [1] [%] |
| --- | --- | --- |
| CC(=O)N1C(=S)NC(=O)/C1=C1/C(=O)N(CC(=O)Nc2cccc(C)c2)c2ccccc21 | -2.91% (inactive) |  |
| CCO[C@H]1OC(C(=O)O)=C[C@@H](c2cn(C(C)=O)c3ccccc23)[C@@H]1CCCO | -0.8% (inactive) |  |
| Cc1ccccc1C(=O)NCCNC(=O)c1ccccn1 | 4.99% (inactive) |  |
| O=C(CSc1ccc(F)cc1)Nc1ccc(N2CCOCC2)c(Cl)c1 | -4.54% (inactive) |  |
| CC(=O)N1CCN(CC(=O)Nc2ccccc2C(=O)NCc2ccc(C)cc2)CC1 | -0.89% (inactive) |  |
| Cc1ccc(OCC(=O)OCC(=O)Nc2ccc3c(c2)OCO3)cc1C | -3.82% (inactive) |  |
| Cc1cc(C(=O)OCC(=O)NCc2ccc(Cl)cc2Cl)c(C)o1 | -0.73% (inactive) |  |
| Clc1ccc(CN2CCSCC2)c(Cl)c1 | -3.29% (inactive) | 2.1 |
| C=C(C)c1cccc(C(C)(C)NC(=O)N2CCCC(C)C2)c1 (stereo not drawn) | -4.84% (inactive) |  |
| Cc1cc(=O)[nH]c(N/N=C/c2cc(C)n(CC(F)(F)F)c2C)n1 | 1.74% (inactive) |  |
| CC1CCN(C(=S)c2cn(Cc3ccc(F)cc3)c3ccccc23)CC1 | -6.61% (inactive) |  |
| COCCN(C(=O)c1csnn1)C(C(=O)NC(C)(C)C)c1cccc(OC)c1 (stereo not drawn) | 0% (inactive) |  |
| N#Cc1cc(N2CCCCC2)c([N+](=O)[O-])cc1C#N | -5.36% (inactive) |  |
| O=[N+]([O-])c1cc(F)c(N2CCCCC2)cc1N1CCOCC1 | -8.91% (inactive) |  |
| O=C(NCc1ccccc1Cl)C(=O)NCC1OCCN1S(=O)(=O)c1ccc(F)cc1 (stereo not drawn) | -4.82% (inactive) |  |
| CCc1ccc2c(c1)C(=O)C(=O)N2CCS(=O)(=O)c1ccccc1 | -11.6% (inactive) |  |
| O=C(O)C(Cc1ccccc1)N1C(=O)/C(=C/c2cccnc2)SC1=S (stereo not drawn) | 8.37% (inactive) |  |
| COc1ccc(/C=C2\SC(=S)N(C(Cc3ccccc3)C(=O)O)C2=O)cc1 (stereo not drawn) | 20.7% (inactive) |  |
| O=C(O)C(Cc1ccccc1)N1C(=O)/C(=C/c2ccccc2)SC1=S (stereo not drawn) | 15.5% (inactive) |  |
| COc1cccc(/C=C2/SC(=S)N(CCCC(=O)Nc3ccc(O)cc3)C2=O)c1 | -5.15% (inactive) |  |
| COc1cc2c(=O)[nH]c3cc([N+](=O)[O-])ccc3c2cc1[N+](=O)[O-] | 8.05% (inactive) |  |
| CCC(=O)Nc1nnc(Cc2ccccc2)s1 | 1.61% (inactive) |  |
| CCN(CC)CCN1C(=O)C(=O)/C(=C(/O)c2ccc(S(=O)(=O)N3CCOCC3)cc2)C1c1ccc(Cl)cc1 (stereo not drawn) | -6.64% (inactive) |  |

| Structure (SMILES) | inhibition | inhibition [1] [%] |
| --- | --- | --- |
| O=S(=O)(Nc1cccc2ccccc12)c1cccs1 | -1.29% (inactive) |  |
| COc1ccccc1NS(=O)(=O)c1cccs1 | 0% (inactive) |  |
| O=C(CN1C(=O)/C(=C\c2cccc(Br)c2)Oc2ccccc21)NCCCN1CCOCC1 | 0.88% (inactive) |  |
| O=C(CN1C(=O)/C(=C/c2cccc(Br)c2)SC1=S)N1CCCC1 | -5.1% (inactive) |  |
| O=C(CCCN1C(=O)/C(=C/c2ccccc2Cl)SC1=S)NNC(=O)c1ccccc1 | 8.33% (inactive) |  |
| O/N=C/c1cc(Br)ccc1OCc1ccccc1F | 8.73% (inactive) |  |
| O=C1/C(=C\c2cccc([N+](=O)[O-])c2O)SC(=S)N1Cc1ccccc1 | 32.5% (inactive) |  |
| Cc1cc(NC(=O)CN2C(=O)/C(=C/c3ccccc3F)SC2=S)no1 | 2.68% (inactive) |  |
| CCN1C(=O)C(=Cc2cccc(OC)c2Oc2ccc([N+](=O)[O-])cc2[N+](=O)[O-])SC1=S | -1.31% (inactive) |  |
| CN1CCN(c2ccc(NS(=O)(=O)c3ccc(Cl)cc3)cn2)CC1 | -7.03% (inactive) |  |
| Cc1nnc(NC(=O)CC23CC4CC(CC(C4)C2)C3)s1 | -6.26% (inactive) |  |
| O=C(Nc1ccc2c(c1)OCO2)C1CCN(S(=O)(=O)c2cccc3cccnc23)CC1 | 2.93% (inactive) |  |
| CCCOc1ccc(/C=C/C(=O)OCC(=O)N(C)c2c(N)n(Cc3ccccc3)c(=O)[nH]c2=O)cc1OCC | 3.69% (inactive) |  |
| CC(C)N(O)C(=O)NC(C)(C)C | 0% (inactive) |  |
| COc1ccc(NC2=CC(=O)N(C)C2=O)cc1 | -10.2% (inactive) |  |
| COc1ccc(C(=O)Nc2cccc(-c3ccc4nncn4n3)c2)cc1OC | 2.3% (inactive) |  |
| Cc1c(N=C/C=C2\N(C)c3ccccc3C2(C)C)c(=O)n(-c2ccccc2)n1C | -3.46% (inactive) |  |
| CCc1cc(=O)oc2c3c(cc(OCC(=O)NCCCn4ccnc4)c12)OC(C)(C)CC3 | -1.45% (inactive) |  |
| OCC[C@H]1C[C@H](O)[C@@H](O)[C@]2(OCCc3ccccc32)O1 | -1.2% (inactive) |  |
| COc1cc(CNc2ccc(S(N)(=O)=O)cc2)ccc1OCc1ccccc1F | -6.36% (inactive) |  |
| CCOc1cc(CNc2ccc(S(N)(=O)=O)cc2)cc(Cl)c1OC | 3.64% (inactive) |  |
| COc1cc(CNc2ccc(N3CCCC3)cc2)ccc1OCc1ccccc1 | 12.3% (inactive) |  |
| COc1cc(CNc2ccc(N3CCCC3)cc2)cc(Cl)c1OC | 13.9% (inactive) |  |

| Structure (SMILES) | inhibition | inhibition [1] [%] |
| --- | --- | --- |
| CCOc1c(Br)cc(CNc2ccc(N3CCOCC3)cc2)cc1OC | 70.4% (inactive) |  |
| CCOc1c(Cl)cc(CNc2ccc(S(N)(=O)=O)cc2)cc1OC | -1.46% (inactive) |  |
| Cc1nn(C)c(Cl)c1CN1CCCC(CCC(=O)NCc2ccccc2F)C1 (stereo not drawn) | 0% (inactive) |  |
| CCN1C(=O)[C@@H]2[C@@H](c3ccc(-c4ccc(OC)cc4)c(OC)c3)N3CCCC[C@@]3(C(=O)OC)[C@@H]2C1=O | 17.5% (inactive) |  |
| CCN1CCN(C(=O)CCc2nnc(CCc3c[nH]c4ccccc34)o2)[C@@H](C)C1=O | -13.8% (inactive) |  |
| CN(C(=O)CSc1nnc(-c2cccnc2)n1-c1ccccc1F)C1CCS(=O)(=O)C1 (stereo not drawn) | 5.09% (inactive) |  |
| O=C(C1=C(c2ccccc2)C(=O)c2ccccc2C1=O)c1ccccc1 | 3.59% (inactive) |  |
| CC(=O)C1=C(c2ccc(Br)cc2)C(=O)c2ccccc2C1=O | 35% (inactive) |  |
| Nc1ccc(NC(=O)c2ccccc2)c2c1C(=O)c1ccccc1C2=O | 3.24% (inactive) |  |
| Cc1cc(C)cc(NC2=C(N)C(=O)c3ccccc3C2=O)c1 | 13% (inactive) |  |
| Nc1ccccc1NC(=O)c1ccccc1 | 3.27% (inactive) |  |
| COc1cc(NS(=O)(=O)c2ccc(C)cc2)c2c(c1N)C(=O)c1ccccc1C2=O | 9.7% (inactive) |  |
| O=C(NCCc1nc2ccccc2[nH]1)/C(=C/c1ccc2c(c1)OCO2)NC(=O)c1ccc(Cl)cc1Cl | -5.82% (inactive) |  |
| CCCCNC(=O)COC(=O)c1c2c(nc3ccccc13)CCC2 | 4.4% (inactive) |  |
| Cn1ccnc1C1CCCCN1C(=O)c1cc(COc2ccc(F)cc2F)on1 (stereo not drawn) | 1.47% (inactive) |  |
| O=C1C(Cl)=C(N2CCOCC2)C(=O)N1CCc1ccccc1 | -0.8% (inactive) |  |
| O=C1C(Cl)=C(N2CCN(Cc3ccccc3)CC2)C(=O)N1c1ccccc1 | 67.7% (inactive) |  |
| CN(C)C1=C(Cl)C(=O)N(c2ccc(Cl)c(Cl)c2)C1=O | 26.8% (inactive) |  |
| CN1CCN(C2=C(Cl)C(=O)N(c3ccc(Cl)cc3)C2=O)CC1 | 14.2% (inactive) |  |
| Cc1ccc(N2C(=O)C(Cl)=C(N3CCCCCC3)C2=O)cc1 | -6.21% (inactive) |  |
| CC(C)c1ccc(S(=O)(=O)Nc2ccc(N3CCOCC3)cc2)cc1 | -9.76% (inactive) |  |
| Cc1cccc(C)c1N1C(=O)C(Cl)=C(N2CCCC2)C1=O | -10.8% (inactive) |  |
